# TDP1 cell CPT = growth inhibition of DT40 Tdp1-/-;hTDP1 cells with camptothecin (screen for TDP1 inhibitors); chicken DT40 Tdp1-/-;hTDP1 cells + 20 nM CPT, ATP luminescence, 48 h; Potency, µM (titrated, usually from 46.2 µM), inactives show at the highest dose activity change, negative = growth inhibition, usual class: inhibitors; AID 686979; actives 12% (n = 420,000); further: nearly all actives have a fitted effect of over 55% in size
#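 Cell growth measured by CellTiter-Glo luminescence after a minimum 48 h, 37 C compound exposure with 20 nM CPT in Tdp1-knockout DT40 cells stably expressing hTDP1, seeded 400/well; qHTS titration format.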
# DT40 TDP1 no CPT = qHTS for Inhibitors of human tyrosyl-DNA phosphodiesterase 1 (TDP1): qHTS in cells in absence of CPT. DT40 Tdp1-/- hTDP1 cells, no CPT, ATP luminescence, 48 h. Potency, µM (doses to about 46.2 µM), for inactives: top-dose activity change, negative = growth inhibition, usual class: inhibitors. actives 15% (n = 420,000). AID 686978, 2013; further: nearly all actives have a fitted effect of over 55% in size
#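 Chicken DT40 Tdp1-/- cells complemented with human TDP1, screened without camptothecin (DMSO vehicle only), 400 cells/well. Compounds pin-transferred, cells incubated at 37 °C for at least 48 hr. Growth read as ATP-dependent luminescence (CellTiter-Glo, 30 min at RT).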
# KB-3-1 cytotox = kills parental KB-3-1 adenocarcinoma cells | KB-3-1 viability, CellTiter-Glo ATP luminescence, 72 h | Potency, µM (titrated, usually from 46.1 µM), actives largely listed as cytotoxic | actives 1.4% (n = 400,000); further: nearly all actives have a fitted effect of over 60% in size
#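 KB-3-1 parental drug-naive adenocarcinoma cells in DMEM/10% FBS, incubated 72 h at 37 C with pin-transferred compounds across a concentration series. Viability by CellTiter-Glo luminescence; concentration-response curves fitted after normalization.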
# KB-V1 MDR tox = KB-V1 MDR subline cytotoxicity; actives 3.4% (n = 400,000); Potency, µM (top dose mostly 46.1 µM), actives largely listed as cytotoxic; KB-V1 MDR cells viability, CellTiter-Glo, 72 h; further: nearly all actives have a fitted effect of over 60% in size
#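 Cytotoxicity via CellTiter-Glo luminescence after 72 h compound exposure at 37 degrees C. Cells: drug-selected KB-V1 line, DMEM phenol-red free plus 10% FBS. Compounds tested at multiple concentrations; normalized data fitted to concentration-effect curves.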
# HT1080 IDH1KD tx = HT-1080 IDH1 knockdown cell toxicity (counter line); actives 2% (n = 360,000); AID 686971; HT-1080 IDH1 knockdown viability, ATP luminescence, 48 h; Potency, µM (top dose mostly 46.1 µM), without a hit: at the highest dose activity, negative = toxicity, most hits filed as cytotoxic;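 further: 0% = DMSO wells and -100% = cell-free medium wells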
#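 Assay cells: HT-1080 with IDH1 knockdown, 750 per well, RPMI/5% FBS. Exposure: 48 h at 37 °C following 2 h pre-incubation. Read: CellTiter-Glo luminescence; fitted concentration-response, curve class assigned.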
# HT1080NT lethal = kills 2HG-producing HT-1080-NT fibrosarcoma cells; HT-1080-NT fibrosarcoma viability, CellTiter-Glo ATP luminescence, 48 h; Potency, µM (doses to about 46.1 µM), inactives show top-dose activity, negative = less viability, most hits filed as cytotoxic; actives 1.6% (n = 360,000);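 further: NT is the 2HG producing partner of a matched IDH1 knockdown line; 0% = DMSO-treated cells and -100% = media-only wells without cells; nearly all actives have a fitted effect of over 55% in size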
#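 HT-1080-NT; 750 cells/well; 5% FBS RPMI; 48 h compound, 37 degrees C; CellTiter-Glo luminescence; curve fitting and curve-class assignment.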
# * = called active by the depositor; i = inactive; ? = inconclusive; . = not tested or not shown; [ ] = dose if it differs, or a comment. Shown are actives, neighbours in structure and some others; about 19% of the full set was active somewhere. The call rests on the fitted dose curve; in most records, active means well fitted curve in the direction sought with a large enough effect; inconclusive means small, poorly fitted or top-dose-only effect, or another doubt; inactive means no such curve, though single readings can be large; an effect the other way counts as inactive or inconclusive. Unless noted, on the % scale 0 is the no-effect control and ±100 the full control effect; potency means the concentration at half of the fitted maximal effect.
SMILES,TDP1 cell CPT,DT40 TDP1 no CPT,KB-3-1 cytotox,KB-V1 MDR tox,HT1080 IDH1KD tx,HT1080NT lethal
COc1ccc(Cl)cc1-c1cc2c(c(OC)c1)OCCN(Cc1cccn1-c1nccs1)C2,0%[9.04 µM],0%,.,.,.,.
CCc1c(C)nc2cc(-c3ccc(OC)c(OC)c3)nn2c1N1CCCC1,?,23µM*,i,?,-21%,?
COc1ccc(NC(=O)Cc2coc3cc(C)ccc23)cc1S(=O)(=O)N1CCOCC1,-24%,?,i,18µM*,8%,2%
COc1ccc2nc3sc(C(=O)NCCCN4CCc5ccccc5C4)cc3cc2c1,?,16µM*,i,5.8µM*,-13%,-12%
O=C1NC[C@H](c2ccccc2)OC(=O)[C@H](Cc2ccc(F)cc2)C/C=C\C[C@H]1CC(=O)N(CCO)Cc1ccccc1,10µM*,8.2µM*,?,?,?,?
Cc1cc(C)c2c(N)c3ccccc3nc2n1,?,23µM*,i,?,?,?
Brc1cc2c(cc1Br)OCCOCCOCCOCCO2,15µM*,10µM*,i,i,0%,-3%
CS(=O)(=O)Nc1cccc(-c2ccc3ncnc(Nc4ccc(F)cc4)c3c2)c1,18µM*,?,.,.,.,.
CNC(=O)c1ccsc1NC(=O)C1CCCN1S(=O)(=O)c1cccs1 (stereo not drawn),13%,-15%,i,i,2%,4%
FC(F)(F)c1nnc(-c2ccccc2)nc1N1CCOCC1,-2%,-10%,i,?,0%,-3%
Cc1cc(NC(=O)c2cc(-c3ccc(Cl)c(Cl)c3)on2)n(-c2ccccc2)n1,-21%,-23%,i,i,.,.
COc1ccccc1N1CCN(CCN(C(=O)C2CCCCC2)c2ccccn2)CC1,?,23µM*,i,i,-4%,13%
Clc1ccc2nc(SCc3nnc(-c4ccccc4)o3)[nH]c2c1,5%,?,i,16µM*,2%,-14%
Cc1ccc(S(=O)(=O)NC2=C(N3CCN(c4ccccc4F)CC3)C(=O)c3ccccc3C2=O)cc1,23µM*,?,?,?,17%,14%
CSc1nsc(SC)c1NC(=O)OCCc1ccccn1,-9%,2%,i,i,-1%,0%
O=C(CCSCCc1ccccn1)Nc1ccccc1C(F)(F)F,-2%,-26%,i,i,.,.
CCOc1ccc2oc(=O)cc(CN3CCN(C(=O)c4ccc(Cl)cc4)CC3)c2c1,?,21µM*,.,.,.,.
C[C@@H]1CN([C@@H](C)CO)C(=O)CCCn2cc(nn2)CO[C@H]1CN(C)C(=O)Oc1ccccc1,2%,-10%,?,?,4%,-1%
COc1ccc(N2CCN(C(=O)CSc3c4c(nc5ccc(Cl)cc35)CCCC4)CC2)cc1,21µM*,15µM*,i,i,.,.
COc1ccc(NC(=O)CCn2c(=O)c3cccn3c3ccccc32)cc1,?,?,i,i,-2%,-2%
Cn1c(Oc2ccc(F)cc2)nc2c1c(=O)n(Cc1ccccc1Cl)c(=O)n2C,23µM*,12µM*,?,10µM*,.,.
COc1cc(C(F)(F)F)c(C(=O)N(C)Cc2cccc(Cl)c2)cn1,-22%,?,i,i,-13%,-10%

# From PubChem BioAssay
